Results filed as inconclusive are left out. The source made the active and inactive calls. Calls come from the whole dose curve; as a rule, active = well fitted curve in the direction sought with a large enough effect; inconclusive = small, poorly fitted or top-dose-only effect, or another doubt; inactive = no such curve, though single readings can be large; an effect the other way counts as inactive or inconclusive.
Assays:
[1] = tested on: OV90; test: Primary qHTS to identify gynecologic anti-cancer compounds using libraries of approved drugs and bioactive compounds (AID 1345084); conditions: Gynecologic cancer cell panel viability, ATPlite luminescence, 48 h; series mostly up to 57.5 µM; note: nearly all actives have a fitted effect of over 55% in size
Summary of the method: (§1)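 Cell viability after 48 h drug treatment, ATPlite luminescence readout; five doses.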

[2] = tested on: PA-1; test: as above; conditions: Gynecologic cancer cell panel viability, ATPlite luminescence, 48 h; series mostly up to 57.5 µM
Summary of the method: as §1

[3] = tested on: SKOV3; test: as above; conditions: Gynecologic cancer cell panel viability, ATPlite luminescence, 48 h; series mostly up to 57.5 µM
Summary of the method: as §1

[4] = tested on: Tov-21-G; test: as above; conditions: Gynecologic cancer cell panel viability, ATPlite luminescence, 48 h; series mostly up to 57.5 µM
Summary of the method: as §1

[5] = tested on: Tov112D; test: as above; conditions: Gynecologic cancer cell panel viability, ATPlite luminescence, 48 h; series mostly up to 57.5 µM
Summary of the method: as §1

[6] = qHTS assay to identify inhibitors of the type 1 interferon - major histocompatibility complex class I in skeletal muscle: Counter screen cell viability and HiBit confirmation (AID 1347412); conditions: iHSKM muscle cells + IFN-b, HiBiT or CellTiter-Glo, 24 h; for activity change, negative = inhibition: at 45.9 µM (top of the series); for all read-outs here: nearly all actives have a fitted effect of over 60% in size
Summary of the method: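 Human myoblast knock-in line, 4.0 ng/ml IFN-beta stimulation, 24 h compound treatment. Endpoints: HiBiT lytic luminescence (HLA-B level) and CellTiter Glo (ATP). Dosing 12 concentrations, 3-fold steps, 46 uM highest final.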
% is set by controls: 0 for no effect and ±100 for the full control effect; potency is the fitted concentration of half-maximal effect.

COc1ccc([C@H]2CNC(=O)C2)cc1OC1CCCC1
inactive: Potency [1] | Potency [2] | Potency [3] | Potency [4] | Potency [5]

C=C1CN(Cc2ccc(C(=O)Nc3ccccc3N)cc2)C(=O)c2ccccc21
active: Potency [1] 6.31 µM | Potency [2] 2.24 µM | Potency [3] 1.41 µM | Potency [5] 3.98 µM

CCN1CCN(Cc2ccc(NC(=O)c3ccc(C)c(/C=C/c4cnc5[nH]ccc5c4OC)c3)cc2C(F)(F)F)CC1
active: Potency [1] 17.8 µM | Potency [2] 5.62 µM | Potency [3] 8.91 µM | Potency [4] 2.51 µM | Potency ([6]; HiBiT) 6.25 µM | Potency ([6]; Viability) 14 µM

CO[C@H]1C[C@@H]2CC[C@@H](C)[C@@](O)(O2)C(=O)C(=O)N2CCCC[C@H]2C(=O)O[C@H]([C@H](C)C[C@@H]2CC[C@H](n3cnnn3)[C@H](OC)C2)CC(=O)[C@H](C)/C=C(\C)[C@@H](O)[C@@H](OC)C(=O)[C@H](C)C[C@H](C)/C=C/C=C/C=C/1C
inactive: Potency [1] | Potency [2] | Potency [3] | Potency [5]

COc1ccc(CCO[C@@H]2CCCC[C@H]2N2CC[C@@H](O)C2)cc1OC
inactive: Potency [1] | Potency [2] | Potency [4] | Potency [5]

O=S(=O)(Nc1ccccn1)c1ccc(N=Cc2c(O)[nH]c3ccc4ncsc4c23)cc1
inactive: activity change, negative = cytotoxicity [1] -9.17% [at 11.6 µM] | activity change, negative = cytotoxicity [2] -2.66% [at 11.6 µM] | activity change, negative = cytotoxicity [4] 18.8% [at 11.6 µM]

Cc1ccc(-c2ccc3c(ccc4sc5c(c43)NC[C@@H](C)NC5=O)n2)cn1
inactive: Potency [1] | Potency [2] | Potency [3] | Potency [4] | Potency [5] | activity change, negative = inhibition ([6]; HiBiT) -1.05% | activity change, negative = inhibition ([6]; Viability) 10.5%

Cc1ccc(Cc2c(C)nc3nc(SCC(=O)NCCN4CCNCC4)nn3c2C)cc1
inactive: Potency [1] | Potency [2] | Potency [4] | Potency [5]

CC(C)Oc1ccc(C(=O)NC(CNC(=O)CN(C)C)Cc2ccc(-c3cn4cccc(C(C)O)c4n3)cc2)cc1Cl (stereo not given)
inactive: Potency [1] | Potency [3]
active: Potency [2] 0.316 µM | Potency [5] 0.316 µM

O=C(O)c1ccc(CN2CCC(CN[C@@H]3C[C@H]3c3ccccc3)CC2)cc1
inactive: Potency [1] | Potency [2] | Potency [4] | Potency [5]

O=C(O)CCCCCC[C@H]1C(=O)NC(=O)N1CC[C@@H](O)C1CCCCC1
inactive: Potency [1] | Potency [2] | Potency [4] | Potency [5]

C[C@@H]1CCN(C(=O)N2CCCC2)C[C@@H]1N(C)c1ncnc2[nH]ccc12
inactive: Potency [1] | Potency [2] | Potency [3] | Potency [5]

Cn1c(=O)n(-c2ccc(C(C)(C)C#N)cc2)c2c3cc(C#Cc4cccnc4)ccc3ncc21
active: Potency [1] 0.224 µM | Potency [2] 0.282 µM | Potency [4] 0.158 µM

COc1ncc(Nc2ncc([C@@H](C)N3CCN(S(C)(=O)=O)CC3)cc2-c2nc(C)nc(N)n2)cc1F
inactive: Potency [1] | Potency [2] | Potency [5]
active: Potency [3] 0.398 µM

COC1C(=O)CCC2(CO2)C1(O)C1(C)OC1CC=C(C)C (stereo not given)
inactive: Potency [1] | Potency [2] | Potency [3] | Potency [5]

N#CC(c1ccnc(OCc2ccc(CN3CCOCC3)cc2)n1)c1nc2ccccc2s1 (stereo not given)
active: Potency [1] 7.94 µM | Potency [3] 7.94 µM
inactive: Potency [2] | Potency [5]

CN1CCN(C2CCC(n3cc(-c4ccc(Oc5ccccc5)cc4)c4c(N)ncnc43)CC2)CC1 (stereo not given)
active: Potency [1] 17.8 µM | Potency [2] 3.55 µM | Potency [3] 3.55 µM | Potency ([6]; HiBiT) 15.7 µM | Potency ([6]; Viability) 11.1 µM

CC(C)c1cc(CNc2nc(Nc3cc(C4CC4)[nH]n3)cc(N3CCN(C)CC3)n2)on1
active: Potency [1] 3.16 µM | Potency [2] 0.398 µM | Potency [3] 1 µM | Potency [5] 5.01 µM | Potency ([6]; HiBiT) 1.98 µM
inactive: activity change, negative = inhibition ([6]; Viability) 6.65%

O=C(N/N=C/c1ccc(O)c(O)c1)c1cc2ccccc2cc1O
inactive: Potency [1] | Potency [2] | Potency [3] | Potency [5]

CC1(C)CC[C@@]2(C(=O)O[C@@H]3O[C@H](CO)[C@@H](O)[C@H](O)[C@H]3O)C(C1)C1=CCC3[C@@]4(C)CC[C@@H](O[C@@H]5O[C@H](C(=O)O)[C@@H](O[C@@H]6OC[C@@H](O)[C@H](O)[C@H]6O)[C@H](O[C@@H]6OC[C@](O)(CO)[C@H]6O)[C@H]5O)C(C)(C)C4CC[C@@]3(C)[C@]1(C)C[C@H]2O (stereo not given in full)
inactive: activity change, negative = cytotoxicity [1] -1.26% [at 11.6 µM] | activity change, negative = cytotoxicity [2] -34.8% [at 11.6 µM] | activity change, negative = cytotoxicity [3] -2.96% [at 11.6 µM] | activity change, negative = cytotoxicity [5] -29.7% [at 11.6 µM]

COc1cc(O)cc(C)c1C(=O)O[C@@H]1[C@H](O)[C@@H](CO)O[C@H]1n1ccc(=O)[nH]c1=O
inactive: Potency [1] | Potency [3] | Potency [5]
active: Potency [2] 3.98 µM

CC(=O)C=C=C1C(C)(C)CC(O[C@@H]2O[C@H](CO)[C@@H](O)[C@H](O)[C@H]2O)CC1(C)O (stereo not given in full)
inactive: Potency [1] | Potency [2] | Potency [4] | Potency [5]

Source: PubChem BioAssay (NCATS)
